# This is a sample that favours compounds with a hit; in the whole collection about 2.8% have one here.
# TGFb inhibitor: TGF-b pathway inhibition; HepG2 CAGA-GFP TGF-b/SMAD3 reporter, GFP fluorescence, 18 h; TGF-beta stimulated, 500 pg/mL final; Potency, µM (top dose mostly 46.1 µM), for inactives: at the highest dose activity, negative = inhibition, hits mostly inhibitors; AID 588855; 1.2% of 410,000 active; note: potency is the fitted concentration of half-maximal effect; % is set by controls: 0 for no effect and ±100 for the full control effect; nearly all actives have a fitted effect of over 65% in size
#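 HEPG2 CAGA-GFP, 1000 cells/well; 2 h settle, 37 C; cpd via pin tool; TGF-b 500 pg/mL final; 18 h, 37 C; GFP imaging ex488/em500-530; %Activity normalised to -TGF-b and +DMSO controls; CRC fit, curve class.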
# HepG2 tox: HepG2 cytotoxicity, counter-screen for TGF-b inhibitors. HepG2 CAGA-GFP viability, ATP luminescence, 18 h. Potency, µM (titrated, usually from 46.1 µM), inactives show at the highest dose activity change, negative = cytotoxicity, most hits filed as cytotoxic. 0.76% of 410,000 active. AID 588856; note: potency is the fitted concentration of half-maximal effect
#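 HepG2 CAGA-GFP cells (1000/well, DMEM with 1% FBS) received compound, then TGF-beta at 500 pg/mL final, and were incubated 18 hours at 37 degrees C. Viability was read by CellTiter-Glo luminescence. Media-only wells were set as complete cell-killing and DMSO as no toxicity.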
# CtBP-E1A blk: inhibitors of CtBP/E1A interaction. AID 651724. activity change, % (concentration not given with the values). 0.49% of 340,000 active. AlphaScreen GST-E1A/His-CtBP binding, 1536-well; active compounds read low; in the data active = activity change below about -65%; inconclusive = mostly about -30% to -63%; note: % is set by controls: 0 for no effect and ±100 for the full control effect
#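 AlphaScreen with 125 nM GST-E1A and 125 nM His-CtBP (5X stocks) in Tris pH 8.0, 300 mM NaCl, BSA, Tween 20, TCEP. Compounds preincubated 2 h at 37 deg C, then glutathione donor/nickel acceptor beads added for 1 h at 37 deg C in dark.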
# Six1-Eya2 inh: blocks human Six1 binding to Eya2. AlphaScreen GST-Six1/His-Eya2 binding, biochemical; active compounds read low. 0.56% of 360,000 active. AID 651725. activity change, % (test concentration not listed); in the data active = activity change below about -65%; inconclusive = mostly about -30% to -63%; note: % is set by controls: 0 for no effect and ±100 for the full control effect
#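 Six1/Eya2 binding was read as AlphaScreen signal after compounds were pinned into GST-Six1 plus His-tagged Eya2 (5X stock 250/500 nM) in pH 8.0 Tris/NaCl/TCEP buffer, beads added, then incubated 1 h, 37 C, dark.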
# S2 tox: reduces viability in counter-screen for ATXN expression inhibitors; 0.49% of 400,000 active; AID 651635; Potency, µM (series often up to 56.7 µM), actives largely listed as cytotoxic; S2 cells (HEK-293 line with an ATXN2-luciferase reporter) viability, CellTiter-Fluor protease fluorescence, 24 h; note: potency is the fitted concentration of half-maximal effect; nearly all actives have a fitted effect of over 40% in size
# ATXN2 expr inh: reduces ATXN2 reporter expression in HEK-293 cells | HEK-293 ATXN2-luciferase reporter, luminescence, 24 h | Potency, µM (top dose mostly 57 µM), without a hit: top-dose activity change, negative = inhibition, hits mostly inhibitors | 0.72% of 360,000 active; note: potency is the fitted concentration of half-maximal effect; % is set by controls: 0 for no effect and ±100 for the full control effect; nearly all actives have a fitted effect of over 55% in size
#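 ATXN2-luciferase reporter cells (luciferase flanked by upstream and downstream ATXN2 gene portions) were treated 24 h at 37 °C with compounds at up to 57 uM. SteadyGlo luminescence gave expression; GF-AFC fluorescence gave viability.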
# Active calls of the source: *; i = inactive; ? = inconclusive; . = no result shown; [ ] = dose if it differs, or a comment. Unless noted, calls come from the whole dose curve; as a rule, active = well fitted curve in the direction sought with a large enough effect; inconclusive = small, poorly fitted or top-dose-only effect, or another doubt; inactive = no such curve, though single readings can be large; an effect the other way counts as inactive or inconclusive.
SMILES,TGFb inhibitor,HepG2 tox,CtBP-E1A blk,Six1-Eya2 inh,S2 tox,ATXN2 expr inh
COCCN1C(=O)C(CC(=O)Nc2ccc(C(C)=O)cc2)SC1=Nc1ccccc1 (configuration not stated),-3%,9%,0,-5,i,-2%
O=C(NCCc1ccccn1)C1CC12CCN(C(=O)c1ccc(F)cc1Cl)CC2 (configuration not stated),.,.,.,.,i,.
O=C(CSc1nccc(-c2cccs2)n1)Nc1ccc(F)c(Cl)c1,13µM*,-46%,.,2,i,.
CCCCCCN1C=C/C(=C\C=C(C#N)C#N)c2ccccc21,6%,-19%,?,?,.,?
Cc1cccc(N=Nc2ccc(O)c3ncccc23)c1,?,-10%,-79*,-84*,10µM*,-28%
CCOC(=O)/C(=C\c1ccc(OC(F)F)cc1)C1=Nn2c(nnc2-c2ccc(Cl)cc2)SC1,4µM*,2.5µM*,11,-23,?,?
CC[C@]12c3[nH]c4cc(-c5ccco5)ccc4c3CCN1C(=O)[C@@H](CC(=O)NCc1ccco1)C[C@@H]2C(=O)N1CCN(C(=O)C2CC2)CC1,-1%,2%,-7,-8,i,-2%
COc1cc(CN(C)CC2CCCN(CCc3ccccc3F)C2)cc(Cl)c1OC (configuration not stated),-18%,-46%,-14,?,18µM*,?
CCC(=O)OCCNc1cc(Sc2nccn2C)c2nonc2c1[N+](=O)[O-],11µM*,-124%,1,-18,.,?
CCn1c(SCc2nc3sc(C(=O)O)c(C)c3c(=O)[nH]2)nc2ccccc21,11%,15%,-8,-68*,i,-4%
O=C(NCC1Cc2cccc(-c3nccs3)c2O1)c1ccnc(Cl)c1 (configuration not stated),.,.,.,.,i,.
O=C(NNc1nc2ccc(F)cc2s1)c1cccc(F)c1,13µM*,-59%,4,-1,?,-29%[11.3 µM]
NC(=Nc1nc(-c2ccccn2)cc2ccccc12)c1ccccn1,-62%,-60%,6,-13,?,0.32µM*
Cc1cc(S(=O)(=O)NCc2nc(N3CCCC3)c3cc(Cl)ccc3n2)c(C)s1,.,.,.,.,i,.
COc1cc(C(=O)Oc2ccccc2/C=N/NC(=O)c2ccc(C)c(Cl)c2)cc(OC)c1OC,?,-48%,11,-6,?,?
Nc1c(O)ccc2c1C(=O)c1ccccc1C2=O,-28%,-50%,?,-74*,?,7%
Cc1ccc(-c2csc3nc(SCC(=O)Nc4ccc(Cl)c(C(=O)O)c4)[nH]c(=O)c23)cc1,7%,1%,.,-70*,i,.
O=C1N/C(=N\N=C\c2ccco2)SC1Cc1ccccc1[N+](=O)[O-] (configuration not stated),-29%,-15%,.,-10,11µM*,.
Cc1cc(N2CCN(C(=O)Nc3ccc(F)cc3F)CC2)c2ccccc2n1,1%,-20%,-13,-18,i,-35%
Cc1ccn2c(Nc3ccc4c(c3)OCO4)c(-c3ccccn3)nc2c1,?,-5%,-81*,-88*,?,?
CSc1ccc(CCNC(=O)CCc2nnc3ccc(N4CCCCC4)nn23)cc1,?,2.8µM*,-5,4,i,-20%
Cc1ccc(NC(=O)Cn2c(/C=C/c3ccccc3)nc3ccccc32)cc1C,-1%,-29%,2,4,i,-20%
Cc1oc(-c2ccccc2Cl)nc1CS(=O)(=O)CC(=O)NC(C)c1ccccc1 (configuration not stated),?,-23%,1,-6,i,-6%
C=CCOc1ccccc1C(=O)/C=C1/C(=O)Nc2ccccc21,?,6.3µM*,2,15,?,-14%
OCCNCc1cc(Br)ccc1OCc1ccc(Cl)cc1Cl,?,16µM*,-2,1,?,?
SMILES,TGFb inhibitor,HepG2 tox,CtBP-E1A blk,Six1-Eya2 inh,S2 tox,ATXN2 expr inh
COc1cc(/C=C(\C#N)c2ccccn2)cc(OC)c1O,29%,-25%,-9,-5,i,.
COc1cccc(-c2cnc3c(NC=O)cc(-c4ccccc4)cn23)c1,8.9µM*,-30%,-9,-12,i,0%
CCN(CC)c1ccc(/C=N/N2CCN(Cc3ccccc3)CC2)c(O)c1,-4%,-2%,?,-75*,i,11%
CN(C)CCCN(C(=O)c1ccc([N+](=O)[O-])s1)c1nc2cc3c(cc2s1)OCCO3,?,-64%,-7,-11,?,-24%
COC(=O)c1cc(Cl)ccc1NS(=O)(=O)C(F)(F)F,.,.,.,.,i,11%
CC(C)Cc1nc2cc(NS(=O)(=O)N(C)C)cc(C(=O)N3CCc4ccccc4C3)c2n1C,.,.,.,.,i,.
CN1CCc2c(sc3c2C(=O)NC(c2ccccn2)N3)C1 (configuration not stated),20%,-1%,?,-67*,i,17%
O=C(NC(NC(=S)Nc1ccc(Cl)c(Cl)c1)C(Cl)(Cl)Cl)c1ccco1 (configuration not stated),?,-43%,-1,-13,i,?
Cc1ccc(Cl)cc1NC(=O)NCc1cccn1Cc1ccc(F)cc1,5%,-12%,.,.,i,2%
COc1cc(OC)c(NC(=O)CN(C)S(=O)(=O)c2ccc(-c3ccc(=O)[nH]n3)s2)cc1Cl,-15%,-8%,.,-71*,i,.
COc1ccc(Nc2nc(-c3c(C)nc4ncccn34)cs2)cc1,?,-25%,.,?,?,.
Cc1c(CC(=O)O)c(=O)oc2c(C)c3occ(-c4ccc(F)cc4)c3cc12,3%,0%,-72*,-29,i,-22%
COc1ccc2nc(N=Nc3ccc(O)c4ccccc34)sc2c1,?,-12%,?,?,14µM*,14µM*
Cc1ccc2occ(CC(=O)N(Cc3ccc(Cl)cc3)Cc3ccco3)c2c1,16µM*,-21%,.,.,i,-23%
COc1ccc(NC(=O)CN2C(=O)CC(c3ccc(C)c(C)c3)=Nc3ccccc32)cc1OC,?,-22%,.,.,?,4%
O=C(N/N=C/c1ccccn1)c1ccccc1,-15%,-14%,?,?,?,-27%
Cc1ccc2c(=O)c(C(=O)c3ccc(F)cc3)cn(CC(=O)Nc3ccc4c(c3)OCCO4)c2n1,-7%,-13%,.,.,i,-13%

# High-throughput results from PubChem.
